Inconclusive results are not listed. Values without a mark were called inactive. Active and inactive are the calls of the source. Unless noted, calls come from the whole dose curve; as a rule, active = well fitted curve in the direction sought with a large enough effect in the repeat runs; inconclusive = weak or mixed curves; inactive = no such curve, though single readings can be large; an effect the other way counts as inactive or inconclusive. Non-standard residues stand in square brackets, D forms with d. Residues, ends and D or L forms follow the SMILES beside them. pGlu = O=C1CC[C@@H](C(=O)O)N1; Thz = O=C(O)[C@@H]1CSCN1

Test [1] is described as follows: qHTS assay to identify aromatase inhibitors - cell viability counter screen (AID 743084).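 Note: cells stimulated with testosterone during compound exposure; nearly all actives have a fitted effect of over 55% in size.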 Note: potency is the fitted concentration of half-maximal effect. In general terms: In qHTS, concentration-response curves come from the screen itself.
Test [2] concerns the target Aryl hydrocarbon receptor (Homo sapiens) (UniProt P35869). Briefly: qHTS assay to identify small molecule that activate the aryl hydrocarbon receptor (AhR) signaling pathway (AID 743085).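 Note: HG2L7.5c1 human HepG2 liver cells with stably integrated DRE-driven firefly reporter; series mostly up to about 70 µM; nearly all actives have a fitted effect of over 15% in size.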 A digest of the protocol:
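Luminescence read-out: ONE-Glo reagent, 30 min at room temperature, in HG2L7.5c1 HepG2 reporter cells treated 24 h at 37C. Viability was measured beforehand by CellTiter-Fluor fluorescence after 30 min at 37C.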

Test [3] can be described thus: qHTS assay to identify small molecule that activate the aryl hydrocarbon receptor (AhR) signaling pathway - cell viability counter screen (AID 743086). Note: nearly all actives have a fitted effect of over 45% in size. Note: potency is the fitted concentration of half-maximal effect. A digest of the protocol:
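Cytotoxicity counter screen: CellTiter-Fluor signal (30 min, 37 C) in 4000 HepG2 cells/well carrying the DRE-luciferase reporter, following 24 h compound exposure at 37 C.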

For test [4], the target named is Peroxisome proliferator-activated receptor gamma (Homo sapiens) (UniProt P37231). Nature of the test: qHTS assay to identify small molecule agonists of the peroxisome proliferator-activated receptor gamma (PPARg) signaling pathway (AID 743094; active = well fitted activation curve with a large enough effect in the signal ratio in the repeat runs, not every such curve was filed as active; the % refers to the signal ratio). A digest of the protocol:
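Reporter activation was scored by fluorescence of cleaved LiveBLAzer B/G substrate (1 h, room temperature) in PPARg-bla HEK293H cells previously treated 17 h at 37C with DMSO-dissolved compounds.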

The nature of test [5]: qHTS assay to identify small molecule phospholipidosis (PLD) inducers (AID 1259344; active = well fitted curve in the direction sought with a large enough effect; an effect the other way counts as inactive or inconclusive). In outline:
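Accumulated phospholipid, stained red by LipidTOX during 24 h compound treatment of HepG2 cells at 37 C, is quantified from images as pit number and intensity, normalised per cell using Hoechst-stained nuclei.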

Test [6] deals with Nuclear receptor subfamily 1 group I member 2 (Rattus norvegicus) (UniProt Q9R1A7). Nature of the test: Rat pregnane X receptor (rPXR) activation by small molecules, qHTS assay (AID 1346983). Note: nearly all actives have a fitted effect of over 20% in size. The conditions noted are these: rPXR luciferase reporter cells, One-Glo luminescence, 24 h; max activation: active compounds read high. A digest of the protocol: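 Luminescent readout (One-Glo luciferase, 30 min room temperature) followed 24 hr compound treatment at 37 C of rPXR cells plated 2,000 per well and preincubated 5hr; qHTS format with compounds delivered in DMSO.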
Sequence of Nuclear receptor subfamily 1 group I member 2 (Rattus norvegicus) (Q9R1A7 whole entry, looked up): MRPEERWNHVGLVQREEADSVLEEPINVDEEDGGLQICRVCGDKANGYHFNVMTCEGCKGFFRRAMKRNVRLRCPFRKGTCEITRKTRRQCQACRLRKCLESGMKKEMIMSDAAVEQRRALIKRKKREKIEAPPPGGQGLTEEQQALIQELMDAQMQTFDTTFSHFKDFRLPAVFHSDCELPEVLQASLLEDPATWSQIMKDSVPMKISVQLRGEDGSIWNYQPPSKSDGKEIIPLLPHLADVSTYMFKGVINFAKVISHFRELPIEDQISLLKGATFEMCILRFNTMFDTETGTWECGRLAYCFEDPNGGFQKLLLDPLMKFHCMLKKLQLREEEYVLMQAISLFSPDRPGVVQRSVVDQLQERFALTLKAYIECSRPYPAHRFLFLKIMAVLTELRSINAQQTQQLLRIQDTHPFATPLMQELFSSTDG

Test [7] has as its target Nuclear receptor subfamily 1 group I member 2 (Homo sapiens) (UniProt O75469). Briefly: CYP3A4 induction through human pregnane X receptor (PXR) by small molecules, qHTS assay (AID 1346984). Note: nearly all actives have a fitted effect of over 40% in size. A digest of the protocol: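 Induction measured in HepG2-based DPX-2 cells co-expressing human PXR and a CYP3A4 promoter-driven luciferase. After a 24-hour compound exposure, cells received CYP3A4 luciferin substrate at 3uM final for 3 hours, and light output was then recorded.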

For test [8] the target is unchanged. Briefly: Human pregnane X receptor (PXR) activation by small molecules, qHTS assay (AID 1346985). Note: nearly all actives have a fitted effect of over 40% in size. In outline:
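DPX-2 cells (HepG2 co-transfected with a PXR response element and a CYP3A4-promoter luciferase construct) were seeded at 2,000 per well, rested 5 hr at 37C, then exposed to DMSO-dissolved compounds for 24 hr. Activation was read as luciferase luminescence.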
% is set by controls: 0 for no effect and ±100 for the full control effect.

Sequence of Peroxisome proliferator-activated receptor gamma (Homo sapiens) (P37231 whole entry, looked up): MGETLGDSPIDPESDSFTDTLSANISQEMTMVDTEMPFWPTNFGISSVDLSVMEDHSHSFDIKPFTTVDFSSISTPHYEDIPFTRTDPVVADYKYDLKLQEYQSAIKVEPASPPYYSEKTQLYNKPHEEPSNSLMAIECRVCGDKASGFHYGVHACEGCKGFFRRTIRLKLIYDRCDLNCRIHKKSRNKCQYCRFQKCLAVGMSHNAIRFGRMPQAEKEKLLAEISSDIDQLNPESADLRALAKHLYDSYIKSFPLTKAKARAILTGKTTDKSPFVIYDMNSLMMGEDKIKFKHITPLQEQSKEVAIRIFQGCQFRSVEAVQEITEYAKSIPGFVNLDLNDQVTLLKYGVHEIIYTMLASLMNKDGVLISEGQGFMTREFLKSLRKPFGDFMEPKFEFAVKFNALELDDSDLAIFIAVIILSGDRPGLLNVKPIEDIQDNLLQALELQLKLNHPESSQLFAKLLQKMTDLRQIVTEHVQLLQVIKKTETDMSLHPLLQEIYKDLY
Sequence of Aryl hydrocarbon receptor (Homo sapiens) (P35869 whole entry, looked up): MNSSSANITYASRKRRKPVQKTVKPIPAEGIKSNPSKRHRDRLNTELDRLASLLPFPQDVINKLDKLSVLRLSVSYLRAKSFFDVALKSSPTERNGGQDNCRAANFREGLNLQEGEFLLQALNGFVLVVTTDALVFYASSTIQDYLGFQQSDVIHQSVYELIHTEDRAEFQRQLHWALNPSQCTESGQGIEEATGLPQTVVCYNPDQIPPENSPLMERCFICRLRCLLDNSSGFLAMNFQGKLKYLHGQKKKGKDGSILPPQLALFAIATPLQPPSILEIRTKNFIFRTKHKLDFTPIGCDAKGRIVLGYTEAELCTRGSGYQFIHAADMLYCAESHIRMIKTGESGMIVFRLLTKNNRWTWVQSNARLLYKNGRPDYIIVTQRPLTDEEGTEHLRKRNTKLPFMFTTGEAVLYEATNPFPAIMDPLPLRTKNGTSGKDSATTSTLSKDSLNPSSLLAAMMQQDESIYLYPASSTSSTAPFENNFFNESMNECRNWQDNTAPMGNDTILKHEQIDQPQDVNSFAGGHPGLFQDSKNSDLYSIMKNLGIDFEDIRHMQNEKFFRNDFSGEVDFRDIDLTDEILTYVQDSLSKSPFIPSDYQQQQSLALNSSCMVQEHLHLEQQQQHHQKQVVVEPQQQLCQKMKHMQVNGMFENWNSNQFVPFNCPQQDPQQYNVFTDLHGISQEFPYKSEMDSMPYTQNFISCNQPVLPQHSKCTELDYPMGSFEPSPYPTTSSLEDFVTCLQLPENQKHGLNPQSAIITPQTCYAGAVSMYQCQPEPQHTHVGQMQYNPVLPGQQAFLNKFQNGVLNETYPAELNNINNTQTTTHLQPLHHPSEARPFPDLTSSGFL

As to `O=S(=O)(O)CCCS(=O)(=O)O`, the Potency entry in test [1], in test [2], in test [3], in test [4], in test [5] and in test [7] was “inactive” each time. Also, the Potency result in test [8] is “inactive”. Moreover, the max activation in test [6] was -2.5%.
For `COC(F)(F)C(Cl)Cl`, the Potency result in test [1], in test [2], in test [3], in test [4], in test [5] and in test [7] was “inactive” each time. Moreover, the Potency result in test [8] is “inactive”. The max activation in test [6] was 0.553%.
In the case of `OC1OC[C@@H](O)[C@H](O)[C@@H]1O` (stereo partly specified), the Potency entry in test [1], in test [2], in test [3], in test [4], in test [5] and in test [7] was “inactive” each time. Besides, the Potency entry in test [8] is “inactive”. The max activation in test [6] was 0.988%.
With `Cc1cccc(C)c1NC(=O)NC1=CCCN1C`, the Potency result in test [1], in test [2], in test [3], in test [4], in test [5] and in test [7] was “inactive” in each case. Also, in test [8], the Potency entry is “inactive”. For the same compound, the max activation in test [6] was -2.14%.
In the case of `CC(=O)N[C@@H]([C@@H](O)[C@H](O)[C@H](O)CO)[C@@H](O)CC(=O)C(=O)O`, the Potency result in test [1], in test [2], in test [3], in test [4], in test [5] and in test [7] was “inactive” throughout. Also, the Potency entry in test [8] is “inactive”. Moreover, the max activation in test [6] was -0.275%.
Turning to `CC(C)[C@@H](C)/C=C/[C@@H](C)[C@H]1CC[C@H]2/C(=C/C=C3\C[C@@H](O)CC[C@@H]3C)CCC[C@]12C`, the Potency entry in test [1], in test [2], in test [3], in test [4], in test [5] and in test [7] was “inactive” in each case. For the same compound, in test [8], the Potency entry was “inactive”. Besides, the max activation in test [6] is -0.157%.
Consider `O=C(CO)[C@@H](O)[C@H](O)[C@@H](O)C(=O)O`, for which the Potency entry in test [1], in test [2], in test [3], in test [4], in test [5] and in test [7] was “inactive” in each case. Also, the Potency result in test [8] was “inactive”. The max activation in test [6] is -2.1%.
As for `CC1(C)S[C@@H]2[C@H](NC(=O)C(N)c3ccccc3)C(=O)N2[C@H]1C(=O)OC1OC(=O)c2ccccc21` (stereo partly specified), the Potency entry in test [1], in test [2], in test [4], in test [5], in test [7] and in test [8] was “inactive” each time. The max activation in test [6] was -3.71%.
For the compound `CO/N=C(\C(=O)N[C@@H]1C(=O)N2C(C(=O)O)=C(CSC(=O)c3ccco3)CS[C@H]12)c1csc(N)n1`, the Potency entry in test [1], in test [2], in test [3], in test [4], in test [5] and in test [7] was “inactive” each time. Moreover, the Potency result in test [8] is “inactive”. The max activation in test [6] is -5.54%.
Turning to `O=C(O)CC/C=C\CC[C@@H]1[C@@H](N2CCCCC2)[C@@H](O)C[C@@H]1OCc1ccc(-c2ccccc2)cc1`, the Potency entry in test [1], in test [2], in test [3], in test [4], in test [5] and in test [7] was “inactive” in each case. In test [8], the Potency entry is “inactive”. For the same compound, the max activation in test [6] was -6.46%.
`O=C1CC[C@@H](C(=O)N2CSC[C@H]2C(=O)O)N1` ([pGlu]-[Thz]-OH): the Potency result in test [1], in test [2], in test [3], in test [4], in test [5] and in test [7] was “inactive” in each case. Moreover, the Potency entry in test [8] was “inactive”. Further, the max activation in test [6] was 0.797%.
Turning to `S=C=Nc1ccc(N=C=S)cc1`, the Potency entry in test [1], in test [2], in test [3], in test [4], in test [5] and in test [7] was “inactive” throughout. Further, the Potency result in test [8] was “inactive”. The max activation in test [6] was -1.24%.
Consider `CC(C)(C)c1ccc(CN2CCN(C(c3ccccc3)c3ccc(Cl)cc3)CC2)cc1` (stereo unspecified), for which the Potency result in test [1], in test [2], in test [4], in test [5], in test [7] and in test [8] was “inactive” in each case. In test [6], the max activation was 10.7%.
For the compound `CCCCCCCCCCCCCCCCCC(=O)OCC(C)O` (stereo unspecified), the Potency is 18.8 µM (active) in test [1] and 33.5 µM (active) in test [3]. In addition, the Potency entry in test [2], in test [4], in test [5], in test [7] and in test [8] was “inactive” throughout. The max activation in test [6] was -10.2%.
Turning to `CC(C)[C@@H]1CC[C@@H](C)C[C@H]1OC(=O)c1ccccc1O`, the Potency result in test [1], in test [2], in test [3], in test [4], in test [5] and in test [7] was “inactive” throughout. For the same compound, the Potency result in test [8] is “inactive”. Moreover, the max activation in test [6] was -0.772%.
In the case of `CC(=O)Nc1c(I)c(C(=O)N[C@H]2C(O)O[C@H](CO)[C@@H](O)[C@@H]2O)c(I)c(N(C)C(C)=O)c1I` (stereo partly specified), the Potency result in test [1], in test [2], in test [3], in test [4], in test [5] and in test [7] was “inactive” each time. The Potency result in test [8] was “inactive”. Further, the max activation in test [6] is -3.77%.
Take `CCOC(=O)[C@H](CS)NCCN[C@@H](CS)C(=O)OCC`: the Potency entry in test [1], in test [3], in test [5], in test [7] and in test [8] was “inactive” each time. Further, in test [6], the max activation was -0.64%.
As to `O=C(O)CCC/C=C\C[C@@H]1[C@@H](/C=C/[C@@H](O)COc2cccc(C(F)(F)F)c2)[C@H](O)C[C@@H]1O`, the Potency result in test [1], in test [3], in test [4], in test [5], in test [7] and in test [8] was “inactive” in each case. The max activation in test [6] is -3.83%.
`CN=C1C=CC(=C(c2ccc(N(C)C)cc2)c2ccc(N(C)C)cc2)C=C1`: the Potency in test [1] and in test [3] was 6.68 µM (active) in each case. Moreover, the Potency result in test [5], in test [7] and in test [8] was “inactive” each time. Moreover, the max activation in test [6] is -26%.
Consider `O=C(OC1C[C@@H]2CC3C[C@H](C1)N2CC3=O)c1c[nH]c2ccccc12` (stereo partly specified), for which the Potency result in test [1], in test [4], in test [5], in test [7] and in test [8] was “inactive” throughout. The max activation in test [6] is 6.05%.

The values above are taken from PubChem BioAssay (Tox21).
